Experimental findings from PubChem BioAssay (Tox21) are described below.

Molecules are shown by their SMILES. Results filed as inconclusive are left out. The source made the active and inactive calls. Calls follow the shape of the dose curve; as a rule, active = well fitted activation curve with a large enough effect in the signal ratio in the repeat runs (not every such curve was filed as active); inconclusive = weak or mixed curves, or effect the other way; inactive = no such curve, though single readings can be large or run the other way; the % refers to the signal ratio.

The target in this assay is Peroxisome proliferator-activated receptor gamma (Homo sapiens) (UniProt P37231). In words: qHTS assay to identify small molecule agonists of the peroxisome proliferator-activated receptor gamma (PPARg) signaling pathway (AID 743094). Particulars: HEK293H PPARg-UAS-bla, beta-lactamase FRET ratio, 17 h; series mostly up to 57 µM. The source says: U.S. Tox21 Program National Center for Advancing Translational Sciences [NCATS] NIH Chemical Genomics Center [NCGC] U.S. Environmental Protection Agency [EPA] National Institutes of Environmental Health Sciences [NIEHS] National Toxicology Program [NTP] U.S. Food and Drug Administration [FDA] Tox21 Assay Overview: The peroxisome proliferator-activated receptors (PPARs) are lipid-activated transcription factors of the nuclear receptor superfamily with three distinct subtypes namely PPAR alpha, PPAR delta (also called PPAR beta) and PPAR gamma (PPARg). All these subtypes heterodimerize with Retinoid X receptor (RXR) and these heterodimers regulate transcription of various genes. PPAR-gamma receptor (glitazone receptor) is involved in the regulation of glucose and lipid metabolism. To identify the compounds that activate PPAR-gamma signaling, GeneBLAzer PPAR gamma UAS-bla HEK293H cell line (Invitrogen, Carlsbad, CA, USA) containing a beta-lactamase reporter gene under control of the control of an upstream activator sequence (UAS) stably integrated into HEK293H cells was used to screen Tox21 compound library.
Chain of Peroxisome proliferator-activated receptor gamma (Homo sapiens) (P37231 whole entry, looked up): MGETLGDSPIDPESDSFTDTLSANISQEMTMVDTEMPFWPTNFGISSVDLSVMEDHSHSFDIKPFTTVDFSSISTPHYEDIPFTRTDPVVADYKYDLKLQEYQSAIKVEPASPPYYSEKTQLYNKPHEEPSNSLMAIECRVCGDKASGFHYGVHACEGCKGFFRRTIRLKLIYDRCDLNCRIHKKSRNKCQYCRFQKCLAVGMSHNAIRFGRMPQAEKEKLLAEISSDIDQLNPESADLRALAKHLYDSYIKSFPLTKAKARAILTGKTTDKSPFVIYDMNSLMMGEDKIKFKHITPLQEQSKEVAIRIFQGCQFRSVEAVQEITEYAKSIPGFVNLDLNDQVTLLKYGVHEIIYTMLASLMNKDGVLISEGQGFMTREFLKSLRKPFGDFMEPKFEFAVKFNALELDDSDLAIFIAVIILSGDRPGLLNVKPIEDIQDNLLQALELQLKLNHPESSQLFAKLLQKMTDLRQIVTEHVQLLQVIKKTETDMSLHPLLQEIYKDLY
Tox21 Assay Protocol Summary: PPARg-bla cells were dispensed at 3000 cells/6uL/well in 1536-well black wall/clear bottom plates using a Multidrop Combi (Thermo Fisher Scientific, Waltham, MA) dispenser. After the assay plates were incubated at 37C and 5% CO2 for 5 h, 23 nL of compounds dissolved in DMSO, positive controls or DMSO only was transferred to the assay plate by a Pintool station (Kalypsys, San Diego, CA). The assay plates were incubated at 37C for 17 h. After 1 uL of LiveBLAzerTM B/G FRET substrate was added using a Bioraptr Flying Reagent Dispenser (FRD) workstation (Beckman Coulter, Indianapolis, IN, USA), the plates were incubated at room temperature for 1 h, and fluorescence intensity was measured by an Envision plate reader (PerkinElmer, Shelton, CT).
(In qHTS, concentration-response curves come from the screen itself.)
As to `CCCCC(=O)N(C)C`, the result was inactive.

In the case of `CCCCCCCCOC(C)=O`, the outcome was inactive. Take `CCCCOC(=O)C(C)OC(=O)CCC` (stereo not given): the outcome was inactive. With `CCc1nccnc1C`, the result was inactive. On to `C=CCOCC(O)CCl` (stereo not given), for which the result was inactive. For `C1=CCC(c2ccccc2)CC1` (stereo not given), the outcome was inactive.

Regarding `CC(C)CCCC(C)CC=O` (stereo not given), the result was inactive.

Consider `Cc1ccccc1N1CCN(CCc2nnc3n2CCCC3)CC1`, for which the result was inactive.

Take `CCCO`: the result was inactive. `COC(=O)CCC(=O)O`: the outcome was inactive. For `Cc1nc2ccccc2c(=O)o1`, the result was inactive. Consider `CNCc1ccccc1`, for which the outcome was inactive. For `O=C(O)CCNC(=O)c1ccccc1`, the result was inactive. The value for `CC1=CC[C@H](CC=O)C1(C)C` was “inactive”; that for `O=C(c1ccc2c(c1)C(=O)OC2=O)c1ccc2c(c1)C(=O)OC2=O` was “inactive”.

In the case of `OC(CCN1CCCCC1)(c1ccccc1)c1ccccc1`, the outcome was inactive. With `CCN(Cc1cccc(S(=O)(=O)O)c1)c1ccccc1`, the result was inactive. As to `C[C@H]1O[C@H](O[C@H]2[C@H](O)[C@@H](O)[C@@H](O[C@H]3[C@H](O)[C@@H](O)[C@H](O)O[C@@H]3CO)O[C@@H]2CO)[C@H](O)[C@@H](O)[C@@H]1N[C@H]1C=C(CO)[C@@H](O)[C@H](O)[C@H]1O`, the outcome was inactive. For the compound `CC(=O)OC(C(=O)c1ccccc1)c1ccccc1` (stereo not given), the result was inactive.

On to `Cc1ccccc1C`, for which the outcome was inactive. Consider `CCCCCCCCCOCC1CO1` (stereo not given), for which the result was inactive. On to `CC(=O)c1ccc(OCC(=O)N2CCCCC2)cc1`, for which the outcome was inactive. The value for `Oc1ccccc1Cc1ccccc1O` was “inactive”. Regarding `NS(=O)(=O)c1ccc(Cl)c(S(N)(=O)=O)c1`, the result was inactive.

As for `CCC(O)C(C)(C)C` (stereo not given), the outcome was inactive. Turning to `Cc1c(C(C)C)c(=O)n(-c2ccccc2)n1C`, the outcome was inactive. Take `OC[C@@H](O)[C@H](O)[C@@H](O)[C@@H](O)CO`: the outcome was inactive. `O=P(O)(O)OCC(O)CO` (stereo not given): the result was inactive. For the compound `CC(C)COC(=O)CC(C(=O)OCC(C)C)S(=O)(=O)O` (stereo not given), the outcome was inactive. In the case of `C=C(C)C(=O)OCCCCCCOC(=O)C(=C)C` it was “inactive”; in that of `C[C@H](CCC(=O)O)[C@H]1CC[C@H]2[C@@H]3[C@H](O)C[C@@H]4C[C@H](O)CC[C@]4(C)[C@H]3C[C@H](O)[C@]12C`, “inactive”; in that of `N#CCCOCCOCCC#N`, “inactive”. On to `O=C(O)c1ccccc1C(=O)Nc1ccc(S(=O)(=O)Nc2nccs2)cc1`, for which the result was inactive. For the compound `O=C(COCCOCCOCC(=O)Nc1c(I)cc(I)c(C(=O)O)c1I)Nc1c(I)cc(I)c(C(=O)O)c1I`, the outcome was inactive. For the compound `Cc1ncc([N+](=O)[O-])n1CC(O)CCl` (stereo not given), the outcome was inactive. The value for `CCCC(C)CC` (stereo not given) was “inactive”; that for `CC(C)COC(=O)COc1ccc(Cl)cc1Cl` was “inactive”; that for `C[Si]1(C)N[Si](C)(C)N[Si](C)(C)N1` was “inactive”. For `Nc1ccnc(=O)[nH]1`, the result was inactive. Turning to `CN[C@@H]1[C@@H](O)[C@@H](O[C@@H]2[C@H](O)[C@H](O[C@H]3OC(CN)=CC[C@H]3N)[C@@H](N)C[C@H]2N)OCC1(C)O` (stereo not given in full), the result was inactive.
